# From PubChem BioAssay AID463190 (Sanford-Burnham Center for Chemical Genomics, 2010)
# Out of some 330,000 compounds screened, about 7,300 (2.2%) were called active.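 How the source made its calls: active means inhibition of at least 40%; inactive means the rest.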 What follows is part of a selection rich in actives, with near analogues and random picks from the rest.
# Assay: growth inhibition of tim10-1 ts yeast – luminescence, uHTS, primary screen (AID 463190);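 further: mutant grown at 25 °C; 0% = DMSO wells with yeast and 100% = wells holding no yeast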
# Conditions: S. cerevisiae tim10-1 ts strain growth, BacTiter-Glo, 24 h; at 20 µM; stronger effect = higher value
row,SMILES,inhibition
1,COc1ccc(-c2nc3cnccn3c2NC(C)(C)CC(C)(C)C)cc1O,32.9% (inactive)
2,Cc1ccc(-n2nc(C)c(/C=N/NC(=O)c3cccs3)c2Cl)cc1,-6.6% (inactive)
3,CC(=O)N1CCCc2cc(S(=O)(=O)N3CCCC(C(=O)N4CCN(c5cccc(Cl)c5)CC4)C3)ccc21 (stereo unspecified),10.1% (inactive)
4,S=c1[nH]c2ccccc2c2ccccc12,40.1% (active)
5,O=C(Nc1cc(S(=O)(=O)N2CCOCC2)ccc1Cl)c1cc(=O)c2ccccc2o1,19.5% (inactive)
6,CCc1ccc2oc(-c3ccc(N)cc3)nc2c1,41.3% (active)
7,Cc1cccc(/C=N/NC(=O)CNc2cccc3ccccc23)n1,23.6% (inactive)
8,CCc1ccccc1NC(=O)CCOc1ccccc1,11.8% (inactive)
9,CCCCNC(=S)N/N=C1\CCCCc2ccccc21,47.7% (active)
10,COc1ccc(Cn2c(=O)cc(C)[nH]c2=S)cc1,-11.8% (inactive)
11,CC(=O)Nc1ccc(S(=O)(=O)N2CCC(C(=O)NC3CC3)CC2)cc1,5.84% (inactive)
12,O=C(CCCN1C(=O)/C(=C/c2cccs2)SC1=S)Nc1ccc(O)cc1,31.7% (inactive)
13,Cc1cccc(NC(=S)NC23CN4CN(CN(C4)C2)C3)c1,10% (inactive)
14,CSCC[C@H](NC(=O)NC1CCCC1)C(=O)O,3.78% (inactive)
15,Cc1[nH]c(=O)c(C(=O)/C=C/c2ccccc2)c2c1CCCC2,46.1% (active)
16,CNC(=O)c1csc(-c2ccccc2)n1,8.44% (inactive)
17,CN1C(=O)C2(OCCCO2)c2cc(Cl)ccc21,-14.9% (inactive)
18,Cc1nc(SC(C)C)[nH]c(=O)c1Cc1ccccc1,18.7% (inactive)
19,COc1ccccc1Nc1ncnc2c1oc1ccccc12,3.5% (inactive)
20,O=C(/C=C(O)/C=C/c1ccc(O)cc1)/C=C/c1ccc(O)cc1,4.38% (inactive)
21,O=C(N/N=C/c1cccc(Br)c1)c1ccc(N2CCCC2=O)cc1,-37.8% (inactive)

row,SMILES,inhibition
1,Cn1c(=O)[nH]c(=O)c2c1nc(N1CCN(C(c3ccccc3)c3ccccc3)CC1)n2CCO,10.4% (inactive)
2,N#Cc1ccccc1Sc1ccccc1C(=O)OCC(=O)NC1CCCCC1,1.29% (inactive)
3,Cc1nc2nc(C)c(CCC(=O)N3CCN(c4ccccc4)CC3)c(C)n2n1,1.14% (inactive)
4,CCN(CC)c1ccc(C(=O)N/N=C(\C)c2cccc(OC)c2)cc1,-18.4% (inactive)
5,COc1cccc(-c2cc3nc4c(c(N5CCC6(CC5)OCCO6)n3n2)CCCC4)c1,41.5% (active)
6,O=C(N/N=C/c1cccnc1)c1ccc(NC(=O)c2ccc(F)cc2)cc1,-1.83% (inactive)
7,Cc1nc([N+](=O)[O-])nn1C12CC3CC(CC(Br)(C3)C1)C2,27% (inactive)
8,COc1ccc(-c2cc(C(=O)Nc3ccccc3O)c3ccccc3n2)cc1,11.2% (inactive)
9,Cc1ccc2nc(N(CCN(C)C)C(=O)C3=COCCO3)sc2c1,44.8% (active)
10,N/C(=N\OC(=O)Nc1ccc(Cl)c(Cl)c1)c1ncc(C(F)(F)F)cc1Cl,49.2% (active)
11,CCCCCCC(=O)Nc1nc(C)c(-c2csc(Nc3cccc(OC)c3)n2)s1,14.8% (inactive)
12,COC(=O)CSc1nnc(NC(=O)CCc2ccccc2)s1,17.2% (inactive)
13,Cc1ccc(-c2csc(NC(=O)Cn3[nH]c(=O)c4ccccc4c3=O)n2)cc1,31.6% (inactive)
14,CCOc1cc2[nH]c(=S)n(Cc3ccc(C(=O)N4CCN(C)CC4)cc3)c(=O)c2cc1OCC,4.68% (inactive)
15,COc1cc(/C=C2/C(=O)ON=C2C)ccc1OCc1cccc(F)c1,9.41% (inactive)
16,CCn1nc(C)c(NC(=O)/C=C/c2ccc(OC)c(COc3ccc(Br)cc3)c2)c1C,52.1% (active)
17,COCCNc1nc(-n2nc(C)cc2C)nc2sc3c(c12)CCCC3,30.3% (inactive)
18,Cc1cc(Nc2ccccc2)n(CCC#N)n1,-11.5% (inactive)
19,COC(=O)c1c(C(=O)OC)c2n(c1C)CCS2,-20.7% (inactive)
20,CC1CCCCC1NC(=O)NC(=O)COC(=O)C1=NN(c2ccccc2)C(=O)CC1 (stereo unspecified),-2.21% (inactive)
21,CCCCCCC(=O)Nc1nc(C)c(-c2csc(Nc3cc(Cl)ccc3OC)n2)s1,3.74% (inactive)

row,SMILES,inhibition
1,Cc1nonc1OCCn1nnnc1N,4.98% (inactive)
2,CCOC(=O)N1CCC(N2Cc3cccc(C(=O)Nc4ccc(S(=O)(=O)N(CC)CC)cc4)c3C2=O)CC1,17.7% (inactive)
3,CCCCN1C(=S)NC[C@@H]1C(C)CC (stereo partly specified),20.5% (inactive)
4,COC(=O)C(NS(=O)(=O)c1ccc(F)cc1)c1ccccc1 (stereo unspecified),13.7% (inactive)
5,Cc1sc2ncnc(SCC(=O)Nc3ccc(CN4CCCC4)cc3)c2c1C,46.3% (active)
6,CCOC(=O)C1Cn2c(nc3c(c2=O)C(C)(CC)Cc2ccccc2-3)S1 (stereo unspecified),40.7% (active)
7,CN(CC(=O)Nc1cccc(F)c1)C(=O)C1CSC2(C)CCC(=O)N12 (stereo unspecified),2.74% (inactive)
8,COc1ccc(/C(C)=N/NC(=O)c2ccc3nc[nH]c3c2)cc1,52.3% (active)
9,CCOC(=O)N1CCN(C(=O)c2cc3c(-c4ccc(Cl)cc4)nn(C)c3s2)CC1,40.4% (active)
10,N#CCc1ccc(OC(=O)c2cccnc2)cc1,19.6% (inactive)
11,CC1CCC2(CC1)NC(=O)N(CC(=O)c1ccc3c(c1)OCO3)C2=O (stereo unspecified),-17.1% (inactive)
12,O=C(CSc1ncn[nH]1)N/N=C/c1ccc(F)cc1,-11.2% (inactive)
13,COc1ccc(CCNC(=O)COC(=O)c2ccc[nH]c2=O)cc1,7.85% (inactive)
14,COc1cc2sc(C)nc2cc1C,13.3% (inactive)
15,COc1ccc(NC(=O)C(CC(C)C)NC(=O)C2CCC(C)CC2)cc1 (stereo unspecified),23.1% (inactive)
16,Nc1ccc(-c2nnc(-c3ccccc3)o2)cc1,-11.5% (inactive)
17,CN(C)CCCN(Cc1cc2cc3c(cc2[nH]c1=O)OCCO3)C(=O)NC1CCCCC1,7.7% (inactive)
18,COc1ccc(-c2nnc(SCC(=O)NC3CCCCC3)o2)cc1OC,17% (inactive)
19,COC(=O)c1c(NC(=O)COc2ccc(Cl)cc2Cl)sc2c1CC(C)(C)NC2(C)C,43.6% (active)
